# Laboratory results published in ChEMBL document CHEMBL4513216, “Probing the Open Global Health Chemical Diversity Library for Multistage-Active Starting Points for Next-Generation Antimalarials” (ACS Infect Dis, 2020).
# The whole screen tested about 65,000 compounds, of which about 2,100 (3.2%) showed an effect of 50% or more. The median lay at about -52%. This is one part of a sample in which strong results are shown more often than they occur.
# System: Plasmodium falciparum
# Experiment: Screen against P. falciparum Asexual Blood Stage (ABS), at 5uM
# Type: functional, Dd2
# Settings: tested at 5 uM
row,SMILES,INHIBITION
1,CC(C)(C)c1ccc(-n2ncc3c2CCCC3N)cc1 (configuration not stated),31.8%
2,C[C@@H]1CN(C2CCN(Cc3nn(C)c4cccc(Cl)c34)CC2)C[C@H](C)O1,-9.68%
3,Cc1cc(-n2cccn2)ccc1CN1C[C@@H](CN(C)C)[C@@H](CO)C1,51.7%
4,Clc1cc(NCc2ccncc2)nc2[nH]ccc12,64.9%
5,O=C(O)CNc1cc(-c2nccnc2N2CCCC2)c2cc[nH]c2n1,-6.02%
6,Cc1ncccc1CNCC1CCN(CC(O)c2ccccc2)CC1 (configuration not stated),31.4%
7,C=C(C)CNC1CCCN(Cc2noc(C3CC3)n2)C1 (configuration not stated),32.4%
8,Cn1c(CN2CCOCC2)cc(=O)c(O)c1CN1CCCC1,-205%
9,CC(C)CCC(=O)NC(C)c1nnc2n1CCCCC2 (configuration not stated),-147%
10,CCCNC(=O)C1CCCN(c2ccc3nncn3n2)C1 (configuration not stated),-47.2%
11,OCC1CCN(Cc2cc3c(cc2Br)OCCO3)CC1,-9.89%
12,CN(C)CCOCc1nnc2n1CCN(Cc1ccc(F)cc1)CC2,-137%
13,CN(Cc1ccco1)C1CCC12CCN(C(=O)N1CCCC1)CC2 (configuration not stated),-76%
14,Fc1ccc(N2CCCN(c3ccc(Cn4ccnc4)cn3)CC2)cc1,60.2%
15,CCOc1ccc(Cl)cc1C(C(=O)O)N1CCCC1 (configuration not stated),2.39%
16,CCN1CCCC(CNC(=O)C2(c3cccc(Cl)c3)CC2)C1 (configuration not stated),69.7%
17,O=C(c1cccc(Cl)c1)N1CC[C@H]2[C@H]1CCN2CC1CC1,-55.8%
18,Cc1ccc(-n2ncc(C(=O)NC3CCCCC3)c2N)cc1,-125%
19,Cc1cc(CNCC2(O)CCOCC2)ccc1F,16.2%
20,CC(=O)c1cc(CN2CCCC2c2nc3ccc(C)cc3[nH]2)cs1 (configuration not stated),50.3%
21,O=C1CC2(CCCCN2C(=O)Cc2ccccc2)CN1c1cccnc1 (configuration not stated),-37.3%
22,Cc1ccc(C(=O)N2CCC(O)(CN3CCc4ccccc4C3)C2)s1 (configuration not stated),-64.4%

row,SMILES,INHIBITION
1,Cc1noc(C(C)C)c1C(=O)NCc1cccc(CN(C)C)c1,-13.6%
2,COc1c(CNC2CCCOc3ccc(F)cc32)c(C)nn1C (configuration not stated),29%
3,CCCS(=O)(=O)CCSc1cccc(C#N)c1,-113%
4,COC(=O)CC1CCCCN1CC(=O)Nc1ccc(F)cc1Cl (configuration not stated),-174%
5,CC1CN(c2ncccc2C(=O)Nc2cccc3c2CCCC3)CCN1 (configuration not stated),10.3%
6,CN1CCCc2cc(-c3cncn3CCNC3CCS(=O)(=O)C3)ccc21 (configuration not stated),-79.3%
7,CCCn1cc(NC(=O)c2cccnc2O)ccc1=O,-8.23%
8,Cc1ocnc1C(=O)N1CCCC1c1ccc(C(=O)N2CCSCC2)s1 (configuration not stated),-154%
9,Cc1cc(CCC(=O)NCc2ncc[nH]2)ccc1Br,-116%
10,O=C(CCc1ccsc1)NCC1CCN(Cc2cccs2)CC1,59.5%
11,c1ccc(-c2nc3c(c(NCCn4cccc4)n2)CCNCC3)nc1,-0.552%
12,Cc1cc(NC(=O)CN2CCCC(Cn3nc(C)nc3C)C2)n(C)n1 (configuration not stated),54.5%
13,CC(C)Nc1ncnc2c1CCN(C(=O)c1ccncc1F)CC2,-7.41%
14,Cc1nccn1CCC1CCCCN1Cc1cnc(N(C)C)nc1 (configuration not stated),4.12%
15,Cc1cc(-c2nn(C)c(Cl)c2CN2CCOCC(O)C2)no1 (configuration not stated),-22.3%
16,CO[C@@H]1CCN(Cc2ccc(C)o2)[C@H]1Cc1ccccc1,-45.5%
17,Cc1ccc(CN2CCC3(CCC3NS(=O)(=O)c3ccccc3)CC2)o1 (configuration not stated),62.4%
18,c1nc2c(c(N3CCOCC3)n1)CCNCC2,-98%
19,COc1ccc2cc(CNCc3c(C)nn(C)c3N(C)C)ccc2c1,18.6%
20,COCc1ncn2c1CN(C(=O)Nc1cccc(OC)c1)CC2,-101%
21,COc1cc(C(=O)NCC2CC2)nc2c(C)cc(F)cc12,-103%
22,CCN(C1CCN(Cc2ncc(C(C)(C)C)o2)CC1)S(C)(=O)=O,-26.2%

row,SMILES,INHIBITION
1,Cn1cnc2c1C(COCC1CC1)CN(C(=O)c1cscn1)C2 (configuration not stated),-46.3%
2,Cc1c(-c2cc(C(F)(F)F)nc(N3CCC(N)CC3)n2)cnn1C,22.7%
3,CC(C)(N)C(=O)N1CCC(c2nccnc2Oc2ccccc2F)CC1,-4.82%
4,COc1cccc(CN2CC(=O)N(c3ccccc3C)CC2C)c1OC (configuration not stated),53.8%
5,CN(C)S(=O)(=O)N1CCCC(c2cccc(Cc3ccc(F)cc3)n2)C1 (configuration not stated),-107%
6,COc1ccc(CN2CCCC3(CCN(c4ccsc4)C3=O)C2)cc1 (configuration not stated),62.3%
7,CN1CCO[C@@H]2CN(S(=O)(=O)c3cccs3)CC[C@@H]2C1,-22.2%
8,CCOCC(O)CN1CCN(C(=O)c2ccc(C)nc2)CC1 (configuration not stated),60.7%
9,c1cnc(N2CC[C@@H](N3CCOCC3)[C@@H]2Cc2ccncc2)nc1,-78%
10,c1cnn(CC2CCCCN2Cc2cn3ccsc3n2)c1 (configuration not stated),-19.1%
11,Cc1cnc(C(=O)N2CCC3(CCN3Cc3ccc(F)cc3)C2)cn1 (configuration not stated),-60.5%
12,NC(=O)NC(=O)CCSCc1coc(-c2ccc(F)cc2)n1,-58.5%
13,Cc1cnn(CC2CN(CC(=O)Nc3cccnc3)CCO2)c1 (configuration not stated),-66%
14,CCC[C@H]1CN(S(=O)(=O)c2cc(C)ccc2F)C[C@@H]1N,52.5%
15,COc1ccc(CNCC2CC2)cc1F,-75.5%
16,c1ccc2c(c1)CCN(c1ncnc3sc4c(c13)CCNC4)C2,-28.5%
17,COCCN1CCC(NC(=O)Nc2cccc(F)c2)C1 (configuration not stated),-54.6%
18,Cc1cnn(CCNCC(O)COc2ccc(Cl)cc2Cl)c1 (configuration not stated),20.2%
19,Cn1cc(Cl)cc1C(=O)N1CCCN(Cc2cccs2)CC1,-60.9%
20,COCC(=O)NCC1CCCN(Cc2cc3ccccc3[nH]2)C1 (configuration not stated),-18.1%
21,Cc1noc(C)c1CN1CCC[C@]2(C[C@@H](Oc3ccccn3)CO2)C1,-61.7%
22,Oc1ccc(Cl)cc1CNCc1ccccc1C(F)(F)F,64.5%

row,SMILES,INHIBITION
1,CCN1CCn2c(C)cnc2C12CCN(C(=O)N(C)C)CC2,53%
2,O=C(c1cnco1)N1CCC(Cc2cccc3ncccc23)CC1,-2.05%
3,O[C@@H]1C[C@H]2CN(Cc3ccccc3Cl)[C@H](Cc3ccccc3)CN2C1,56.3%
4,O=C(c1ccc2[nH]ccc2c1)N1CCCSCC1CN1CCCC1 (configuration not stated),21.3%
5,CCNC(=O)C1CCCN(C(=O)Nc2ccc3c(c2)CCCN3C)C1 (configuration not stated),13.1%
6,Cc1ccc(-c2cc(CNc3ncnc4c3CCNCC4)no2)cc1,63.5%
7,CC1N(C)C(=O)COC12CCN(Cc1ccsc1)CC2 (configuration not stated),-52.9%
8,Nc1cc(N2CCOCC(Cc3ccc4[nH]ccc4c3)C2)ncn1 (configuration not stated),-6.79%
9,Cc1cc(Oc2ccccc2C)nc(C2CCCN2)n1 (configuration not stated),25.4%
10,CSc1ccc(-c2nc(CN3CCNCC3C)c(C)o2)cc1 (configuration not stated),35.1%
11,O=C(c1ccccn1)N1CCC2(CC1)COC(COCC1CCCC1)C2 (configuration not stated),-14.7%
12,CCN(C)C1COC2(CCN(C(=O)c3ccc(Cl)cc3)CC2)C1 (configuration not stated),2.64%
13,COC[C@]1(O)CCN(C2CCN(c3ccc(OC)cc3)CC2)CC1(C)C,-57.6%
14,COc1ccc(C2CCCCCN2CCCNS(C)(=O)=O)cc1 (configuration not stated),59.3%
15,CNC(=O)Cc1ccccc1NC(=O)N[C@H]1c2ccccc2C[C@H]1O,-69.7%
16,CN(CCc1ccncc1)CCc1nccs1,-102%
17,c1ccc(-n2cc(CN3CCCC3Cn3cncn3)nn2)cc1 (configuration not stated),-14%
18,C[C@@H]1CN(c2nc3c(cc2C(N)=O)CCC3)CC[C@@]1(O)C1CCC1,-80.6%
19,c1coc(-c2[nH]c3ncccc3c2CN2CCCOCC2)c1,-12.7%
20,CCC1CN(C)c2ccccc2CN1C(=O)Nc1cccc(F)c1 (configuration not stated),-107%
21,Cc1ccc(-c2nc(CSCCC(=O)NC(N)=O)co2)c(C)c1,-115%
22,COc1nn(C)c2c1CCCN(C(=O)c1cccs1)C2,-22.1%

row,SMILES,INHIBITION
1,Cn1ccnc1CN1CCN(Cc2ccncc2)[C@@H]2CS(=O)(=O)C[C@@H]21,-33.9%
2,c1cc(N2CCSCC2)ccc1CNc1cncc2nnnn12,-119%
3,CC(C)CC(C)NC1CCN(c2ccc(-c3cscn3)cc2)CC1 (configuration not stated),-115%
4,Cn1cccc1CN1CCc2ncnc(-c3cccnc3)c2CC1,0.898%
5,CN(C)C(=O)C1CN(Cc2ccsc2)Cc2ccnn2C1 (configuration not stated),-99.4%
6,Cc1nc(CNCC(C)c2nc3ccccc3o2)cs1 (configuration not stated),-109%
7,O=C(Nc1ccccn1)NC1CCN(c2ccccc2OC(F)F)C1 (configuration not stated),8.94%
8,CCCS(=O)(=O)NCc1nc(C)cc(N2CCCC2)n1,-76.8%
9,CN(C)CCN(Cc1ccc(C(F)(F)F)cc1)C(=O)c1cc[nH]n1,35.8%
10,c1csc(CN2CC3(CCN(Cc4ccsc4)C3)C2)n1,-42.4%
11,COc1c(CNC2CCc3ccccc32)c(C(C)C)nn1C (configuration not stated),62.5%
12,Cn1cc(CNC2CCc3c(ccc(=O)n3Cc3cccnc3)C2)cn1 (configuration not stated),-48.3%
13,N#CC1(C(=O)N2CCOC(c3ccc(Cl)cc3)C2)CCCC1 (configuration not stated),-11.4%
14,CN1CCN(Cc2ccncc2)C(=O)C12CCN(c1nccs1)CC2,-78.4%
15,CCN1CC2(CNCCN(C(=O)Nc3ccccc3)C2)CC1=O (configuration not stated),53.7%
16,CC(C)CN1C(=O)C2(CCN(Cc3nccs3)C2)c2ccccc21 (configuration not stated),-54.5%
17,COc1c(CNCC(O)c2cccc(F)c2)c(C)nn1C (configuration not stated),-92.7%
18,COc1ccc(CN2C[C@@H]3OCCN(CCN4CCCC4)[C@@H]3C2)cc1,64%
19,CN1CCCC1CNC(=O)CCCOCc1ccccc1 (configuration not stated),-46.6%
